Data reported in PubChem BioAssay.
Activity calls are given as the source filed them.

Assays:
[1] = binders of probe aFSTL3 on microarray, primary screen, stem cell growth factor project, biochemical, small-molecule microarray, fluorescence 635/667 (AID 1064); conditions: higher = more signal;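 further: measures binding of the biotinylated anti-FSTL3 antibody to printed compounds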
[2] = binders from COS7 lysate, DM2A8 probe, primary screen, torsin A project, cell lysate, small-molecule microarray, fluorescence 635/667 (AID 1065); conditions: higher = more signal, COS7 lysate expressing mutant human TOR1A
[3] = binders of probe aFGF2 on microarray, primary screen, stem cell growth factor project, biochemical, small-molecule microarray, fluorescence 635/667 (AID 1067); conditions: higher = more signal;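 further: measures binding of biotinylated aFGF2 protein to printed compounds on slides; z-score merges feature fluorescence and signal-to-noise across triplicate slides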
[4] = binders of probe aFGF10 on microarray, primary screen, stem cell growth factor project, biochemical, small-molecule microarray, fluorescence 635/667 (AID 1071); conditions: higher = more signal;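 further: score merges 667 nm spot intensity and signal to noise from triplicate slides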
[5] = molecular target: Neurogenic locus notch homolog protein 2 (Homo sapiens) (UniProt Q04721); experiment: Notch2 binders on small-molecule microarrays, primary screen, biochemical, small-molecule microarray, 635 nm fluorescence, stem cell growth factors (AID 1073); conditions: Notch2 binding, higher = more signal
Sequence of Neurogenic locus notch homolog protein 2 (Homo sapiens) (Q04721 whole entry, looked up, canonical isoform): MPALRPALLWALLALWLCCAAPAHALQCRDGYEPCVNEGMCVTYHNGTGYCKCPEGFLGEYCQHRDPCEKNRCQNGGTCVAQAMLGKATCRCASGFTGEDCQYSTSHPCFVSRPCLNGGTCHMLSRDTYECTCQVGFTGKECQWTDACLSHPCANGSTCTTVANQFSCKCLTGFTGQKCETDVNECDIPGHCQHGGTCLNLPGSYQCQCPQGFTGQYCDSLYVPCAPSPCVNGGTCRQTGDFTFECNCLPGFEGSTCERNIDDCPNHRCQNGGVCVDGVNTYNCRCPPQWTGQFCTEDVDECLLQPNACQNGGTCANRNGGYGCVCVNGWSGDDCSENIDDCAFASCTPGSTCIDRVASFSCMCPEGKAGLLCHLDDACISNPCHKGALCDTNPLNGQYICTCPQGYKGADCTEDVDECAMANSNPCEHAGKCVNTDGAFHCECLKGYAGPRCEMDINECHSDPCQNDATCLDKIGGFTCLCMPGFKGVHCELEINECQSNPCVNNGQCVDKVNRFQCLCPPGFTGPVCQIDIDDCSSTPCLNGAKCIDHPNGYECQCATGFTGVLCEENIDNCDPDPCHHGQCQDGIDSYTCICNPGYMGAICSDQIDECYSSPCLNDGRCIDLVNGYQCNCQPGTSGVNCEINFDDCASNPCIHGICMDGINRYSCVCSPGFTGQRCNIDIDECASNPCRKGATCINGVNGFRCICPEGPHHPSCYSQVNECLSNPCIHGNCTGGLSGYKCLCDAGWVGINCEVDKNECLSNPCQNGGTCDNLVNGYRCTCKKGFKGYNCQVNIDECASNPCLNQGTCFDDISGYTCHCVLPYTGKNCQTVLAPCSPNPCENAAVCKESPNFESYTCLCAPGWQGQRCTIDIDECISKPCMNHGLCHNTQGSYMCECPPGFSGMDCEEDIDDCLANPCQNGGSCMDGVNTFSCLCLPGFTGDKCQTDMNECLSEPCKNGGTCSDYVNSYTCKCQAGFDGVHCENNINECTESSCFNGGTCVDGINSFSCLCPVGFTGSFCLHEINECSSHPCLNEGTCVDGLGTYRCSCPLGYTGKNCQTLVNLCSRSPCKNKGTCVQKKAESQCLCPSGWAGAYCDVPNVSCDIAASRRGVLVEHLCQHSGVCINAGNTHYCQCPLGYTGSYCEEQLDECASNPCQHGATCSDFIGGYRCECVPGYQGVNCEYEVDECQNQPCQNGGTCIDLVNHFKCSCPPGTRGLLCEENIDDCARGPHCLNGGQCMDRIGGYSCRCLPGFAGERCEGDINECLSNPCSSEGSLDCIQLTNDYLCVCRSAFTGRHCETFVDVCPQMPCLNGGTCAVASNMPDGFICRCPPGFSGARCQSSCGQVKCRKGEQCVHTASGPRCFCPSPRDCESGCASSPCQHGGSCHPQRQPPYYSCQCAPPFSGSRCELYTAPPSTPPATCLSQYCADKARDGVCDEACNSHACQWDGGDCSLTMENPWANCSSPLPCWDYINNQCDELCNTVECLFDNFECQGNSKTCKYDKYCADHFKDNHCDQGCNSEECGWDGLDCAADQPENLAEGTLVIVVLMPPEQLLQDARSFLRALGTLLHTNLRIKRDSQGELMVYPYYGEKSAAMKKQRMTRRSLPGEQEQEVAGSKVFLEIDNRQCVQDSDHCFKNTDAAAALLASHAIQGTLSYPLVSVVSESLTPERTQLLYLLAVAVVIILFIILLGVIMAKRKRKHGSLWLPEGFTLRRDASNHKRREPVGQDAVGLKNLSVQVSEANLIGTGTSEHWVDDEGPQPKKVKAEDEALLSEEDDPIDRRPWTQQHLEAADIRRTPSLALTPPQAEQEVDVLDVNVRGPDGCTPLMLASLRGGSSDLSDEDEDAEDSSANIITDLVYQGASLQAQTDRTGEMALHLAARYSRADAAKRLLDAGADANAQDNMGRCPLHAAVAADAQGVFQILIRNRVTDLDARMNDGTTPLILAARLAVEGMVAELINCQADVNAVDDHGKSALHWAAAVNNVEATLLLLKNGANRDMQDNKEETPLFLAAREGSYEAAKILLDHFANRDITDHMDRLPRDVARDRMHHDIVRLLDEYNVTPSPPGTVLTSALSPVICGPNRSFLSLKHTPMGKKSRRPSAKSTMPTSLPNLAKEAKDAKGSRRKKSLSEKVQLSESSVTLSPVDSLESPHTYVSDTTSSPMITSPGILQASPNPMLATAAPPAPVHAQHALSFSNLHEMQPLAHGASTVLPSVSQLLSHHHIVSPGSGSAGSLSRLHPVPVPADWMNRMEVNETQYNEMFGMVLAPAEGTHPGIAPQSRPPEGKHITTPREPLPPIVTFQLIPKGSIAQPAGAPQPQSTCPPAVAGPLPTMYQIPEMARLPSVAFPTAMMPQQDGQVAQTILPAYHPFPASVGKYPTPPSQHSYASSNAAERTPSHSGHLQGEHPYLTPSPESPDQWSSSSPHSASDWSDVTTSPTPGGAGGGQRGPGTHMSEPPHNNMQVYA

[6] = molecular target: Pro-neuregulin-1, membrane-bound isoform (Homo sapiens) (UniProt Q02297); experiment: NRG1 binders on small-molecule microarrays, primary screen, psychiatric disease protein project, biochemical, small-molecule microarray, fluorescence 635/667 (AID 1075); conditions: NRG1 binding, 635 nm fluorescence, higher = more signal;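 further: score combines 667 nm spot fluorescence with signal to noise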
Sequence of Pro-neuregulin-1, membrane-bound isoform (Homo sapiens) (Q02297 whole entry, looked up, the tested form may be a part, canonical isoform): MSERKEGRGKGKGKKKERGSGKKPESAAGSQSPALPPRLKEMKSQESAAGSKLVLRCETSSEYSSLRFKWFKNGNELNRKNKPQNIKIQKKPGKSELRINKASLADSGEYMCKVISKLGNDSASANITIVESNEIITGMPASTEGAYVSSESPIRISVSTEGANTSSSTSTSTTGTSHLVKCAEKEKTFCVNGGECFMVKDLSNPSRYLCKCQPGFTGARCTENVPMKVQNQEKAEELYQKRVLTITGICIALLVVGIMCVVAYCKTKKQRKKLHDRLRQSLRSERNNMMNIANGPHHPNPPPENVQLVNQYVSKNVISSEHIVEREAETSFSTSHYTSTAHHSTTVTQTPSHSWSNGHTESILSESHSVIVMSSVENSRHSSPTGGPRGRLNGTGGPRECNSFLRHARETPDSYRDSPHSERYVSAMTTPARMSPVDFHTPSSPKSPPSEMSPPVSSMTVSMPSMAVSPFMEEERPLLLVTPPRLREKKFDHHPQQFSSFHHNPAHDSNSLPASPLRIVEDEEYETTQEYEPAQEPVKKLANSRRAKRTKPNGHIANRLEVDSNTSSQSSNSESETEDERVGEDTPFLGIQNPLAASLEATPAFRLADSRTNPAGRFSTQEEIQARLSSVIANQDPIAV

[7] = tested on: Neuregulin-1 EGF-like domain; experiment: binders of neuregulin-1 EGF-like domain, primary screen, biochemical, small-molecule microarray, 635 nm fluorescence (AID 1081); conditions: small-molecule microarray binding, higher = more signal;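 further: binding of the protein to compounds printed on small-molecule microarray slides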
[8] = FRG1 promoter luciferase signal modulators, primary screen, FRG1 inhibition for FSHD, cell-based, C2C12 myotubes, firefly/Renilla luciferase, luminescence (AID 1084); conditions: higher = more signal, called active from +8 up or from −8 down
[9] = binders of probe aFST on microarray, primary screen, stem cell growth factor project, biochemical, small-molecule microarray, fluorescence 635/667 (AID 1086); conditions: higher = more signal;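 further: score merges 667 nm fluorescence with signal-to-noise of each printed compound spot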
[10] = binders of probe aHhip on microarray, primary screen, stem cell growth factor project, biochemical, small-molecule microarray, fluorescence 635/667 (AID 1087); conditions: higher = more signal;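 further: score merges spot fluorescence at 667nm with spot signal to noise ratio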
[11] = tested on: PRMT1 (protein arginine N-methyltransferase 1); experiment: PRMT1 binders on small-molecule microarrays, primary screen, biochemical, small-molecule microarray, 635 nm fluorescence (AID 1088); conditions: small-molecule microarray binding, higher = more signal;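 further: binding of Prmt1 protein to compounds spotted on small-molecule microarray slides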
[12] = yeast growth modulation, basal conditions, primary screen, YJM789 clinical isolate, OD600, 24 h (AID 1089);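 further: growth of clinical yeast isolate S. cerevisiae YJM 789 seeded 1000 cells per well; test concentration not given here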; conditions: S. cerevisiae YJM789 growth, higher = more signal, called active from +8 up or from −8 down
[13] = fission yeast growth modulation, primary screen, strain 972, OD600, 24 h, no modulator (AID 1090);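 further: basal condition with compound alone and no growth modifier present; test concentration not given here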; conditions: S. pombe 972 growth, higher = more signal, called active from +8 up or from −8 down
[14] = S. cerevisiae growth modulation with rapamycin, primary screen, strain BY4716, OD600, 96 h (AID 1091); conditions: higher = more signal, called active from +8 up or from −8 down; further: test concentration not given here
[15] = molecular target: Torsin-1A-interacting protein 2 (Homo sapiens) (UniProt Q8NFQ8); experiment: LULL1 binders on small-molecule microarray, primary screen, cell lysate, human LULL1 lysate, 635/667 nm fluorescence (AID 1092); conditions: hLULL1 lysate binding, 635 nm fluorescence, higher = more signal;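 further: probe is lysate of COS7 cells overexpressing human LULL1; score merges per-feature 667 nm fluorescence with signal-to-noise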
Sequence of Torsin-1A-interacting protein 2 (Homo sapiens) (Q8NFQ8 whole entry, looked up): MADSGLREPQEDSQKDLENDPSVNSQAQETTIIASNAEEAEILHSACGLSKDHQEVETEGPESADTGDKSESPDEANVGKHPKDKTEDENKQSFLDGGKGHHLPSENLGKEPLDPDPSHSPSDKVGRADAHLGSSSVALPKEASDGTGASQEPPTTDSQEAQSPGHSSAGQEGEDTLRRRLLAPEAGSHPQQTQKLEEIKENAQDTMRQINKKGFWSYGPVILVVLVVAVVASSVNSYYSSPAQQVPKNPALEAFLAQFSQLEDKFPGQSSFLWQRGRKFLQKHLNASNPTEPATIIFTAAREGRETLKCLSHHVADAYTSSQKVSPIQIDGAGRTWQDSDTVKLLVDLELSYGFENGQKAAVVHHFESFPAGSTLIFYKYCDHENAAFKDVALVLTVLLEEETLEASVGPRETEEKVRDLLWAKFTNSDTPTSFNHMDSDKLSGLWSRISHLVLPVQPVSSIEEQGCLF

[16] = E. coli growth modulation, two-sided OD650, primary screen, E. coli filamentation project, strain DRC41, 24 h (AID 1093); conditions: OD650, 24 h, higher = more signal, called active from +8 up or from −8 down;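 further: MC1000 strain lacking acrAB efflux and sulA so SOS filamentation is blocked; test concentration not given here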
[17] = small-molecule microarray binders of probe aLefty2, primary screen, biochemical, biotinylated probe, 635/667 nm fluorescence (AID 1094); conditions: higher = more signal;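 further: score merges spot fluorescence near 667 nm with spot signal-to-noise ratio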
[18] = tested on: Noggin (protein binding on small-molecule microarray); experiment: Noggin binders on small-molecule microarray, primary screen, biochemical, 635/667 nm fluorescence (AID 1095); conditions: 635 nm fluorescence, higher = more signal;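 further: score merges 667 nm feature fluorescence with signal to noise over triplicate slides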
[19] = molecular target: Neurogenic locus notch homolog protein 3 (Homo sapiens) (UniProt Q9UM47); experiment: NOTCH3 binders on small-molecule microarray, primary screen, biochemical, 635/667 nm fluorescence (AID 1096); conditions: NOTCH3 binding, 635 nm fluorescence, higher = more signal
[20] = small-molecule microarray binders of probe aEGFR, primary screen, biochemical, biotinylated probe, 635/667 nm fluorescence (AID 1097); conditions: higher = more signal;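 further: probe is a biotinylated anti-EGFR antibody binding compounds printed on slides; score combines fluorescence near 667 nm and signal to noise of each spot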

SMILES | composite z-score [1] | composite z-score [2] | composite z-score [3] | composite z-score [4] | composite z-score [5] | composite z-score [6] | composite z-score [7] | z-score [8] | composite z-score [9] | composite z-score [10] | composite z-score [11] | z-score [12] | z-score [13] | z-score [14] | composite z-score [15] | z-score [16] | composite z-score [17] | composite z-score [18] | composite z-score [19] | composite z-score [20]
COCCOC(=O)N1C(=O)[C@@]2(c3cc(C#CCC(C(=O)OC)C(=O)OC)ccc31)[C@H](C(=O)N1CCCCCCC1)[C@H]1C(=O)O[C@H](c3ccccc3)[C@H](c3ccccc3)N1[C@@H]2c1ccc(OCCO)cc1 | 3.71 | 1.81 | 0.755 | 0.833 | 1.32 | 2.11 | 1.36 | 0.109 (inactive) | 3.4 | 2.72 | 1.54 | 1.47 (inactive) | 0.168 (inactive) | 2.66 (inactive) | 4.11 | 0.275 (inactive) | 1.66 | 2.02 | 1.05 | 1.26
O=C1C=CC(=O)[C@@H]2CC(COc3ccccc3)=C3[C@@H](CCc4ccccc4)OB(O)C[C@@H]3[C@H]12 | 0.232 | 2.47 | -0.132 | 0.272 | 0.222 | -0.18 | 0.184 | -1.29 (inactive) | -0.467 | 0.176 | 0.702 | 0.168 (inactive) | -8.15 (active) | 0.203 (inactive) | -0.188 | -0.125 (inactive) | -0.289 | 0.533 | 0.49 | 0.0338
COc1ccc(C#Cc2ccc3c(c2)[C@]2(C(=O)N3)[C@H](c3ccc(O)cc3)N3[C@H](c4ccccc4)[C@H](c4ccccc4)OC(=O)[C@H]3[C@@H]2C(=O)NC[C@H](O)c2ccccc2)cc1 | -0.127 | 0.0172 | -0.0599 | 0.776 | 0.757 | 0.563 | 1.15 | 0.72 (inactive) | 0.317 | -0.288 | 0.958 | 2.29 (inactive) | 0.241 (inactive) | 1.75 (inactive) | 2.17 | 0.864 (inactive) | -0.0778 | 0.897 | 1.01 | 0.0221
COc1ccc(C#Cc2ccc3c(c2)[C@]2(C(=O)N3)[C@H](C(=O)NC[C@H](O)c3ccccc3)[C@H]3C(=O)O[C@H](c4ccccc4)[C@H](c4ccccc4)N3[C@@H]2c2ccc(OCCO)cc2)cc1 | -0.547 | 0.637 | -0.0005 | 0.6 | 0.975 | 1.07 | 1.19 | 0.943 (inactive) | 0.0324 | -0.32 | 1.49 | 2.85 (inactive) | 1.64 (inactive) | 4.35 (inactive) | 2.96 | -0.508 (inactive) | -0.22 | 1.52 | 1.09 | -0.0746
O=C1O[C@@H](c2ccccc2)[C@@H](c2ccccc2)N2[C@@H](c3ccccc3OCCO)[C@]3(C(=O)Nc4ccc(C#CC5(O)CCCCCC5)cc43)[C@@H](C(=O)Nc3nc4ccccc4s3)[C@H]12 | -0.508 | 0.984 | -0.0113 | 0.895 | 1.22 | 0.678 | 1.11 | -0.0944 (inactive) | 0.806 | 1.22 | 1.56 | 1.39 (inactive) | 1.96 (inactive) | 3.42 (inactive) | 2.19 | 0.0499 (inactive) | 0.01 | 1.33 | 1.06 | 1.01
CCOC(=O)C[C@H]1[C@H](OC(=O)c2ccccc2-c2ccccc2)[C@@H](NC(=O)c2ccc3ccccc3c2)c2cc(OCCCO)ccc2N1C(=O)c1ccc2ccccc2n1 | -0.279 | 0.353 | -0.08 | 0.443 | 0.135 | 0.0753 | 0.545 | 0.122 (inactive) | 0.484 | -0.0373 | 0.389 | 0.47 (inactive) | 0.623 (inactive) | 0.136 (inactive) | 0.998 | -0.263 (inactive) | -0.102 | 0.526 | 0.818 | -0.111
C=CC[C@@]1(C(=O)N2CCOCC2)N=C(c2ccc(OCCCO)cc2)O[C@@H]1c1ccccc1N=[N+]=[N-] | 0.529 | 0.985 | -0.0073 | 0.853 | 1.53 | 1.44 | 1.19 | -0.469 (inactive) | 0.993 | 0.21 | 1.54 | -1.27 (inactive) | -1.02 (inactive) | 0.811 (inactive) | 3.41 | 0.639 (inactive) | 0.362 | 0.998 | 1.13 | 0.353
COc1cc2c(cc1OC)CN(C(=O)[C@@H]1[C@H]3C(=O)O[C@H](c4ccccc4)[C@H](c4ccccc4)N3[C@H](c3ccccc3OCCO)[C@@]13C(=O)Nc1ccc(C#CCNC(N)=O)cc13)CC2 | 0.309 | 0.586 | 0.0564 | 0.837 | 0.936 | 0.852 | 1.07 | 0.297 (inactive) | 0.237 | -0.074 | 1.48 | 0.443 (inactive) | 1 (inactive) | 3.09 (inactive) | 2.61 | 0.912 (inactive) | 0.257 | 1.09 | 1.08 | -0.0873
O=C1OCCC=C[C@H]2OC34C=CCN(c5ccc6ccccc6c5)C(=O)[C@H]3N(CCCCCO)C(=O)[C@@H]4C12 (stereo not given in full) | 1.05 | 2.06 | -0.116 | 0.0074 | -0.377 | 2.17 | 1.57 | -0.517 (inactive) | -0.188 | 0.0176 | 0.737 | -0.748 (inactive) | -1.64 (inactive) | -0.8 (inactive) | 2.42 | 1.12 (inactive) | -0.0953 | -0.586 | -0.039 | -0.157
C=CCC(OC(C)=O)[C@@H]1[C@@H](N(Cc2cccc3ccccc23)C(=O)c2cccc3ccccc23)c2cc(OCCCO)ccc2N1C(=O)c1ccc2ccccc2n1 (stereo not given in full) | -0.218 | 0.215 | 0.0083 | 0.281 | -0.0258 | -0.0137 | -0.444 | -2.01 (inactive) | 0.0846 | 0.0826 | 0.346 | -1.03 (inactive) | 0.626 (inactive) | -0.964 (inactive) | 0.681 | -0.764 (inactive) | -0.0102 | 0.282 | -0.0176 | -0.0549
COc1cc(C(O)C2C=CC3C(=O)N(c4ccccc4)C(=O)C3N2Nc2ccc(C#N)cc2)cc(OC)c1OC (stereo not given) | 0.606 | 0.226 | 0.179 | 1.14 | 1.67 | 2.18 | 1.41 | 0.209 (inactive) | 1.77 | 0.295 | 1.54 | -0.531 (inactive) | 0.849 (inactive) | 1.75 (inactive) | 3.84 | -1.27 (inactive) | 0.368 | -0.0742 | 1.03 | 0.273
